Experimental data published in PubChem BioAssay.
Where “and” joins values, the source holds several entries; their conditions need not be identical. Equal values may be shown once. Calls of active or inactive are those of the source.

Legend:
[1] = small molecules captured by biotinylated probe aFSTL3 – biochemical, small-molecule microarray, fluorescence 635/667, stem cell growth factor project, primary screen (AID 1064); details: higher = more signal;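 further: measures binding of the biotinylated anti-FSTL3 antibody to printed compounds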
[2] = binders from COS7 lysate, DM2A8 probe, primary screen, torsin A project, cell lysate, small-molecule microarray, fluorescence 635/667 (AID 1065); details: higher = more signal, COS7 lysate expressing mutant human TOR1A
[3] = small molecules captured by biotinylated probe aFGF2 – biochemical, small-molecule microarray, fluorescence 635/667, stem cell growth factor project, primary screen (AID 1067); details: higher = more signal;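 further: measures binding of biotinylated aFGF2 protein to printed compounds on slides; z-score merges feature fluorescence and signal-to-noise across triplicate slides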
[4] = small molecules captured by biotinylated probe aFGF10 – biochemical, small-molecule microarray, fluorescence 635/667, stem cell growth factor project, primary screen (AID 1071); details: higher = more signal;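 further: score merges 667 nm spot intensity and signal to noise from triplicate slides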
[5] = biological target: Neurogenic locus notch homolog protein 2 (Homo sapiens) (UniProt Q04721); assay: small molecules binding Notch2 protein – biochemical, small-molecule microarray, 635 nm fluorescence, stem cell growth factors, primary screen (AID 1073); details: higher = more signal
Chain of Neurogenic locus notch homolog protein 2 (Homo sapiens) (Q04721 whole entry, looked up, canonical isoform): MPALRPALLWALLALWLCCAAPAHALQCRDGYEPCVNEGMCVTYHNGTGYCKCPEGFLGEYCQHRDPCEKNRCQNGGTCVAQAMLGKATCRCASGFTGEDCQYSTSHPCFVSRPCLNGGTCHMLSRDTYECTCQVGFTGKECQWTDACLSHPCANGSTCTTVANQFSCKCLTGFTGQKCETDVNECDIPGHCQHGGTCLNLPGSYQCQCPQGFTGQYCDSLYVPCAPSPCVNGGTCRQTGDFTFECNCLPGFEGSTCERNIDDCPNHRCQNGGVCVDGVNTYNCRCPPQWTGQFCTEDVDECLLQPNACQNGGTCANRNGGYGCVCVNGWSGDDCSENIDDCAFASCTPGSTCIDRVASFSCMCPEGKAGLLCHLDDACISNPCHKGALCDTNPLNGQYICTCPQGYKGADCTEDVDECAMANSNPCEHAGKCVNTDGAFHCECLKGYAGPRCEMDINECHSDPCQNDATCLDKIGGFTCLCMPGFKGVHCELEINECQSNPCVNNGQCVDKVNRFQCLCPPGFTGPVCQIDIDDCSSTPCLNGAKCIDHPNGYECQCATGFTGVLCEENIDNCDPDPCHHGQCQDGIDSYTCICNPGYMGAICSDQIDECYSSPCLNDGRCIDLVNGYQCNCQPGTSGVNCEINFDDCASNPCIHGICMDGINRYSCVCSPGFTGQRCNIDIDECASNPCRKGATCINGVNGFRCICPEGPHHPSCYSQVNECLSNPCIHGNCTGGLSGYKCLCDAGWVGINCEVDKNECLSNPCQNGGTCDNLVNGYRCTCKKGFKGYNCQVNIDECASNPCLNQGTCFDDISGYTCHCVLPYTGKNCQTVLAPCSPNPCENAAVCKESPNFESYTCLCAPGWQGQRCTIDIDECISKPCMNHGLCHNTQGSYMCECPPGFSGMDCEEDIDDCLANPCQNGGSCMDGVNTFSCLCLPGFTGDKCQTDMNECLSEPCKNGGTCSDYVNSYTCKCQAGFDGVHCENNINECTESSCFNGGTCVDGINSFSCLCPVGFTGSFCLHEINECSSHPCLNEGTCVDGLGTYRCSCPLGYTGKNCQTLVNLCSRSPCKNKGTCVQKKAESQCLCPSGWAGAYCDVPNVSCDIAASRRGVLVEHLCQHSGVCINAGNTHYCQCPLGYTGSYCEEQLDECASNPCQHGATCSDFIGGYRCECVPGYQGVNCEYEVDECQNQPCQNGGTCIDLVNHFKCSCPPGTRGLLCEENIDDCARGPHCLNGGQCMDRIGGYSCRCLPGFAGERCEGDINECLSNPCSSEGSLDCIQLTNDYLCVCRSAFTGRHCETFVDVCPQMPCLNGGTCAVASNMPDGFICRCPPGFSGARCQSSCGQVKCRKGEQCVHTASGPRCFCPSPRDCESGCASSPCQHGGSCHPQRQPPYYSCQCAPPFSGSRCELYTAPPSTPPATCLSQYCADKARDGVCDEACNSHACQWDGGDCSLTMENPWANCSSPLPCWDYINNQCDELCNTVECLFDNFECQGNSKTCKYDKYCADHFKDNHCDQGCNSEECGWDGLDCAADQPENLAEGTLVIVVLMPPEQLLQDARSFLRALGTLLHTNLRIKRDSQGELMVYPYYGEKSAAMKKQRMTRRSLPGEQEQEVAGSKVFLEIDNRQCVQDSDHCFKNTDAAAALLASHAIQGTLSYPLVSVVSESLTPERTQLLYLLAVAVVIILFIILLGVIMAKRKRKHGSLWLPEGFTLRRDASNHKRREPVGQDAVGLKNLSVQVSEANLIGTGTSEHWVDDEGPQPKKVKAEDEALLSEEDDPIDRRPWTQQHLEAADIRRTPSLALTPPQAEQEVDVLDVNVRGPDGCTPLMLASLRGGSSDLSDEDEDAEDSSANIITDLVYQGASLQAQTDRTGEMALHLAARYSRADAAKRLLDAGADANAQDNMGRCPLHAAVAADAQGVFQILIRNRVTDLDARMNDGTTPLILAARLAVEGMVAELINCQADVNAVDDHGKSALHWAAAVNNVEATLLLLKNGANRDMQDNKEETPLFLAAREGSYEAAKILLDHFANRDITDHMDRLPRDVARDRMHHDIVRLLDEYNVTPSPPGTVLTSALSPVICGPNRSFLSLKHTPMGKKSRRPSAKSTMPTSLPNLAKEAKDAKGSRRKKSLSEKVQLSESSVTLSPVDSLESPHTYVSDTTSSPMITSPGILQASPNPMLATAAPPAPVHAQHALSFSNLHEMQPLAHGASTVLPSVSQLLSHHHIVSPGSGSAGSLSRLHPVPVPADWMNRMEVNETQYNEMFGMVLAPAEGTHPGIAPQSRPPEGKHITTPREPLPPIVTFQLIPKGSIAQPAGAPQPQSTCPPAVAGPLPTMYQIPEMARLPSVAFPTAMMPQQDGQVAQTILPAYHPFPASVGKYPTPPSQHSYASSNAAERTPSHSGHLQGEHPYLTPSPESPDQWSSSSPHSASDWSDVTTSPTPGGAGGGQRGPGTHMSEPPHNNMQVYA

[6] = biological target: Pro-neuregulin-1, membrane-bound isoform (Homo sapiens) (UniProt Q02297); assay: small molecules binding neuregulin-1 protein – biochemical, small-molecule microarray, fluorescence 635/667, psychiatric disease protein project, primary screen (AID 1075); details: NRG1 binding, 635 nm fluorescence, higher = more signal;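 further: score combines 667 nm spot fluorescence with signal to noise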
Chain of Pro-neuregulin-1, membrane-bound isoform (Homo sapiens) (Q02297 whole entry, looked up, the tested form may be a part, canonical isoform): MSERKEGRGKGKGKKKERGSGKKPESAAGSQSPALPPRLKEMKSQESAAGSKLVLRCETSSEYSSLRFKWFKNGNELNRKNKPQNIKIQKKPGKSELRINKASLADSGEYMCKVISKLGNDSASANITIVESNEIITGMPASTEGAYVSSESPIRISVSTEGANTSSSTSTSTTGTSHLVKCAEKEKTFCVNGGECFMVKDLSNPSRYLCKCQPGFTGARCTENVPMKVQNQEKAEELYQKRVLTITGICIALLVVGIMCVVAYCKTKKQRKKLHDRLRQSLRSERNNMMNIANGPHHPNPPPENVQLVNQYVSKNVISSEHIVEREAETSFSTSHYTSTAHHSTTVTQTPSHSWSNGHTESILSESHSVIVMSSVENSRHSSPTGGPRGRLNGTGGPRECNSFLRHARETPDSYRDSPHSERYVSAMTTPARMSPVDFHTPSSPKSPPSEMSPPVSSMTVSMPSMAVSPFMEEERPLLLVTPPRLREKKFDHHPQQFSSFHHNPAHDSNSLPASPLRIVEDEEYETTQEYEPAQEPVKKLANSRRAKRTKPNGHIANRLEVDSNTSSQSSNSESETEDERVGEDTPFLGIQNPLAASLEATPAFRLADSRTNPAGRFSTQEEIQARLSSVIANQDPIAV

[7] = system: Neuregulin-1 EGF-like domain; assay: small molecules binding NRG1 EGF domain – biochemical, small-molecule microarray, 635 nm fluorescence, primary screen (AID 1081); details: higher = more signal;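 further: binding of the protein to compounds printed on small-molecule microarray slides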
[8] = FRG1 expression reporter modulators in myotubes – cell-based, C2C12 myotubes, firefly/Renilla luciferase, luminescence, FRG1 inhibition for FSHD, primary screen (AID 1084); details: FRG1 promoter luciferase, higher = more signal, called active from +8 up or from −8 down
[9] = small molecules captured by biotinylated probe aFST – biochemical, small-molecule microarray, fluorescence 635/667, stem cell growth factor project, primary screen (AID 1086); details: higher = more signal;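 further: score merges 667 nm fluorescence with signal-to-noise of each printed compound spot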
[10] = binders of probe aHhip on microarray, primary screen, stem cell growth factor project, biochemical, small-molecule microarray, fluorescence 635/667 (AID 1087); details: higher = more signal;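 further: score merges spot fluorescence at 667nm with spot signal to noise ratio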

For `CC(C)=NO[C@@H](C)c1cc(-c2c(C)cc(C)cc2C)no1`, the composite z-score [1] was 1.18, the composite z-score [2] was -0.146 and the composite z-score [3] was -0.135. For the same compound, the composite z-score [4] was 0.0794, the composite z-score [5] was -0.243 and the composite z-score [6] was -0.0227. For the same compound, the composite z-score [7] was -0.304, the z-score [8] was 0.122 (inactive) and the composite z-score [9] was -0.163. It also gave a composite z-score [10] of 0.0854.

`COc1ccc(COC(=O)NN=C2C[C@@H](O)[C@@H](O)[C@@H]3[C@@H]4C(=O)N(C(C)(C)C)C(=O)[C@@H]4CC[C@H]23)cc1` gave a composite z-score [1] of -0.494, a composite z-score [2] of 0.602 and a composite z-score [3] of -0.0439. It also gave a composite z-score [4] of 0.799, a composite z-score [5] of 0.29 and a composite z-score [6] of 1.46. For the same compound, the composite z-score [7] was 1.13, the z-score [8] was -1.03 (inactive) and the composite z-score [9] was 0.0715. For the same compound, the composite z-score [10] was -0.13.

In the case of `CO[C@H]1COC(=O)CC=C[C@@H](C)COC(=O)[C@H](CCSC)NC(=O)CC=C[C@@H]1C`, the composite z-score [1] is reported as -0.638 and -0.893, the composite z-score [2] is reported as 2.71 and 2.84 and the composite z-score [3] is reported as 0.561 and -0.386. The composite z-score [4] was -0.174 and -0.853, the composite z-score [5] was -0.375 and -0.583 and the composite z-score [6] was -0.591 and -1.25. The composite z-score [7] was 1.01 and 0.444, the z-score [8] was -0.172 (inactive) and -0.845 (inactive) and the composite z-score [9] was 0.536 and 0.0907. For the same compound, the composite z-score [10] was 0.12 and -0.154.

For `CCOC(=O)C[C@H]1[C@H](OC(=O)c2ccccc2-c2ccccc2)[C@@H](NC(=O)Cc2ccc(OC)cc2)c2cc(OCCCO)ccc2N1C(=O)Cc1ccc(OC)cc1`, the composite z-score [1] was 0.169 and 0.18, the composite z-score [2] was 0.22 and 0.0916 and the composite z-score [3] was 0.0811 and -0.0737. The composite z-score [4] was 0.473 and -0.0644, the composite z-score [5] was -0.386 and -0.0483 and the composite z-score [6] was 0.621 and -0.428. For the same compound, the composite z-score [7] was 0.927 and -0.835, the z-score [8] was -0.848 (inactive) and -0.382 (inactive) and the composite z-score [9] was 0.492 and 0.0474. The composite z-score [10] was -0.0994 and -0.199.

With `C=CC[C@H](O)c1ccc(OCCO)cc1` the composite z-score [1] was 0.857 and 0.327, the composite z-score [2] was -0.688 and 0.148 and the composite z-score [3] was -0.153. For the same compound, the composite z-score [4] was -1.16 and -0.746, the composite z-score [5] was -1 and -1.04 and the composite z-score [6] was 0.524 and -0.434. For the same compound, the composite z-score [7] was 0.176 and 0.997, the z-score [8] was 0.831 (inactive) and 2.16 (inactive) and the composite z-score [9] was -0.396 and -0.905. For the same compound, the composite z-score [10] was -0.261 and -0.296.

With `COC(=O)[C@@]1(Cc2ccc(F)cc2)[C@H]2c3cc(C(=O)N4CCCC4)n(Cc4c(CO)[nH]cc(C)c4=O)c3C[C@H]2CN1C(=O)c1ccccc1` the composite z-score [1] was 1.8 and 0.692, the composite z-score [2] was -0.101 and -1.02 and the composite z-score [3] was 0.775 and -0.0485. For the same compound, the composite z-score [4] was 1.22 and 0.774, the composite z-score [5] was 1.43 and 1.42 and the composite z-score [6] was 1.92 and 1.21. For the same compound, the composite z-score [7] was 1.31 and 1.1, the z-score [8] was 1.78 (inactive) and -0.112 (inactive) and the composite z-score [9] was 1.54 and 0.659. The composite z-score [10] was 1.42 and 0.314.

For `COC(=O)C1=C(C)N(Cc2ccccc2)[C@]23O[C@](C(=O)OC)(C(=O)N2[C@@H]1c1ccccc1)[C@@H](C(=O)OC)[C@H]3C(=O)OC`, the composite z-score [1] was 0.202 and -0.441, the composite z-score [2] was -0.295 and -0.1 and the composite z-score [3] was -0.112 and -0.0712. For the same compound, the composite z-score [4] was -0.204 and 0.255, the composite z-score [5] was -0.481 and 0.25 and the composite z-score [6] was 0.943 and -0.386. The composite z-score [7] was 0.393 and 0.208, the z-score [8] was -0.125 (inactive) and -0.101 (inactive) and the composite z-score [9] was -0.243 and -0.0583. For the same compound, the composite z-score [10] was -0.137 and -0.189.

In the case of `C[C@@H]1CC[C@H]2C(=O)O[C@H](CN=[N+]=[N-])CN2[C@H]1c1ccc(Br)cc1`, the composite z-score [1] is reported as -0.0927 and -0.0564, the composite z-score [2] is reported as 0.622 and 0.269 and the composite z-score [3] is reported as -0.158 and -0.187. The composite z-score [4] was -0.12 and -0.336, the composite z-score [5] was -0.321 and -0.635 and the composite z-score [6] was -0.198 and 0.292. For the same compound, the composite z-score [7] was -0.238 and -0.279, the z-score [8] was -0.492 (inactive) and -0.161 (inactive) and the composite z-score [9] was 0.3 and -0.405. The composite z-score [10] was -0.0657 and -0.0618.

With `COc1ccc(-c2ccc3c(n2)CCCN3CC(O)CN2CCCc3nc(-c4ccc(Br)cc4)ccc32)cc1` (stereo not given) the composite z-score [1] was 0.0623 and 0.0721, the composite z-score [2] was 0.744 and 0.464 and the composite z-score [3] was 0.12. For the same compound, the composite z-score [4] was 0.505 and 0.348, the composite z-score [5] was 0.684 and 0.709 and the composite z-score [6] was 1.05 and 0.841. For the same compound, the composite z-score [7] was 0.973 and 0.101, the z-score [8] was 3.12 (inactive) and 3.15 (inactive) and the composite z-score [9] was 0.584 and 0.306. The composite z-score [10] was 0.281 and 0.167.

For `C=C[C@H](C)[C@@H](O)c1ccc(OCCO)cc1`, the composite z-score [1] was 0.535 and 0.672, the composite z-score [2] was -0.549 and -0.859 and the composite z-score [3] was -0.215 and -0.188. For the same compound, the composite z-score [4] was -0.907 and -0.473, the composite z-score [5] was -1.9 and -0.991 and the composite z-score [6] was -0.612 and 0.783. The composite z-score [7] was -0.0529 and 0.395, the z-score [8] was 1.94 (inactive) and 2.3 (inactive) and the composite z-score [9] was -0.552 and -0.723. The composite z-score [10] was -0.204 and -0.0393.

For `Cc1ccc(S(=O)(=O)N[C@@H]2COC(=O)CC=C[C@@H](C)[C@@H]3C=C[C@H](O)[C@@H](COC(=O)CC=C[C@H]2C)O3)cc1`, the composite z-score [1] was -0.534 and -0.776, the composite z-score [2] was 1.1 and 0.792 and the composite z-score [3] was -0.131 and -0.175. For the same compound, the composite z-score [4] was 0.0127 and 0.11, the composite z-score [5] was -0.557 and 0.111 and the composite z-score [6] was -0.22 and -0.195. The composite z-score [7] was 0.0077 and 0.324, the z-score [8] was 0.132 (inactive) and 0.646 (inactive) and the composite z-score [9] was 0.101 and 0.0406. For the same compound, the composite z-score [10] was 0.0243 and -0.26.

For `C=CCN(CCCCC)C(=O)C(c1cccs1)N(C(=O)/C=C\C(=O)O)c1ccc(CCO)cc1` (stereo not given), the composite z-score [1] was 0.786 and 0.657, the composite z-score [2] was -1.96 and -1.13 and the composite z-score [3] was -0.182 and -0.201. The composite z-score [4] was -0.507 and -1.34, the composite z-score [5] was -1.77 and -0.81 and the composite z-score [6] was 0.279 and -0.706. The composite z-score [7] was 1.53 and 1.51, the z-score [8] was 0.349 (inactive) and 0.348 (inactive) and the composite z-score [9] was -0.713 and -0.498. For the same compound, the composite z-score [10] was 0.106 and -0.274.

With `C=CCN(Cc1ccccc1)C(=O)C1N(CCOCCO)C(=O)C2C(C(=O)O)C3C=CC21O3` (stereo not given) the composite z-score [1] was 1.75 and 1.34, the composite z-score [2] was -1.1 and -1.84 and the composite z-score [3] was -0.309 and -0.27. For the same compound, the composite z-score [4] was -2.7 and -1.09, the composite z-score [5] was -2.27 and -1.42 and the composite z-score [6] was 1.27 and 0.866. For the same compound, the composite z-score [7] was 0.731 and 0.433, the z-score [8] was -0.91 (inactive) and -0.244 (inactive) and the composite z-score [9] was -1.06 and -1.03. The composite z-score [10] was -0.423 and -0.362.

In the case of `CO[C@@H]1COC(=O)CC=C[C@H](C)[C@@H](NS(=O)(=O)c2ccc(C)cc2)COC(=O)CC=C[C@@H]1C`, the composite z-score [1] is reported as -0.226 and -0.425, the composite z-score [2] is reported as 0.711 and 1.44 and the composite z-score [3] is reported as -0.234 and -0.127. The composite z-score [4] was 0.433 and -0.153, the composite z-score [5] was 0.671 and -0.333 and the composite z-score [6] was 0.0292 and -0.476. The composite z-score [7] was 0.628 and 0.956, the z-score [8] was 0.994 (inactive) and 0.445 (inactive) and the composite z-score [9] was 0.0151 and 0.106. The composite z-score [10] was 0.113 and -0.0391.

With `CCOC(=O)[C@H](CC(C)C)NC(=O)CCC1CC(OC(=O)NCc2cccc3ccccc23)CC2(CCCC(COC(=O)NCc3ccccc3)O2)O1` (stereo not given in full) the composite z-score [1] was -0.289, the composite z-score [2] was -0.0297 and the composite z-score [3] was -0.116. The composite z-score [4] was 0.129, the composite z-score [5] was -0.362 and the composite z-score [6] was -0.421. For the same compound, the composite z-score [7] was -0.0852, the z-score [8] was 2.99 (inactive) and the composite z-score [9] was -0.0955. It also gave a composite z-score [10] of -0.143.
